Results taken from PubChem BioAssay (NCATS).
Several values for one entry are separate records, joined by “and”; a condition that tells them apart may be missing. Equal values may be shown once. Records with an inconclusive call do not appear. Where a call stands in place of a potency, no number is given. The source holds several records for some structures; these can differ, active in one and inactive in another. Activity calls are given as the source filed them. Unless noted, the call rests on the fitted dose curve; in most records, active means well fitted curve in the direction sought with a large enough effect; inconclusive means small, poorly fitted or top-dose-only effect, or another doubt; inactive means no such curve, though single readings can be large; an effect the other way counts as inactive or inconclusive.

Key:
[1] = Primary qHTS for inhibitors of nuclear receptor binding SET domain protein 2 (NSD2) in an isogenic RCH-ACV NSD2 p.E1099K mutant (9B) (AID 1645876); settings: RCH-ACV NSD2 E1099K (9B) viability, CellTiter-Glo, 72 h; series mostly up to 44.9 µM; further: nearly all actives have a fitted effect of over 70% in size; further: potency means the concentration at half of the fitted maximal effect
[2] = Primary qHTS for inhibitors of nuclear receptor binding SET domain protein 2 (NSD2) in an RCH-ACV wild type WT cells (2C) (AID 1645877); settings: RCH-ACV (leukaemia line) NSD2 WT (2C) viability, CellTiter-Glo, 72 h; series mostly up to 44.9 µM; further: nearly all actives have a fitted effect of over 70% in size; further: potency means the concentration at half of the fitted maximal effect
[3] = biological target: Catechol O-methyltransferase (Homo sapiens) (UniProt P21964); test: Confirmatory Screen for Target Class Profiling of Small Molecule Inhibitors of Methyltransferases (AID 1745852; calls by dose curve); settings: MTase-Glo luminescence, SAH detection, recombinant enzyme, stronger effect = lower value; measured here: COMT max response unless noted
Sequence of Catechol O-methyltransferase (Homo sapiens) (P21964 whole entry, looked up): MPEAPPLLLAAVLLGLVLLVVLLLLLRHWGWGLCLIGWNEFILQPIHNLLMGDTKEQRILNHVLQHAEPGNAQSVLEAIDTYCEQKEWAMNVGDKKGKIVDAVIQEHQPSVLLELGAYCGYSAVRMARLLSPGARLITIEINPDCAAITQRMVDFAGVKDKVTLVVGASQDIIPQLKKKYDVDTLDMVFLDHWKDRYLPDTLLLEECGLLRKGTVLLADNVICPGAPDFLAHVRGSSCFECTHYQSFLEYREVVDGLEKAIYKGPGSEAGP

[4] = biological target: Guanidinoacetate N-methyltransferase (Homo sapiens) (UniProt Q14353); test: as above; settings: MTase-Glo luminescence, SAH detection, recombinant enzyme; activity change, negative = inhibition: at 57.3 µM (top of the series)
[5] = biological target: Nicotinamide N-methyltransferase (Homo sapiens) (UniProt P40261); test: as above; settings: MTase-Glo luminescence, SAH detection, recombinant enzyme, stronger effect = lower value; measured here: NNMT max response unless noted
Sequence of Nicotinamide N-methyltransferase (Homo sapiens) (P40261 whole entry, looked up): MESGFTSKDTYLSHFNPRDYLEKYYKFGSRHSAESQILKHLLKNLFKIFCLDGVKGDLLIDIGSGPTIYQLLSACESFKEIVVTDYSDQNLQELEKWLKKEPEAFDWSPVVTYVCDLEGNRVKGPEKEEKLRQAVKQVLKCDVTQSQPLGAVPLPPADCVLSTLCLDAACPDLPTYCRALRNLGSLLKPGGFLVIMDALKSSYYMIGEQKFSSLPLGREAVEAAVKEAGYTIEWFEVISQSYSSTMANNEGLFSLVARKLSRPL

[6] = biological target: Phenylethanolamine N-methyltransferase (Homo sapiens) (UniProt P11086); test: as above; settings: MTase-Glo luminescence, SAH detection, recombinant enzyme, stronger effect = lower value; measured here: PNMT max response unless noted
Sequence of Phenylethanolamine N-methyltransferase (Homo sapiens) (P11086 whole entry, looked up): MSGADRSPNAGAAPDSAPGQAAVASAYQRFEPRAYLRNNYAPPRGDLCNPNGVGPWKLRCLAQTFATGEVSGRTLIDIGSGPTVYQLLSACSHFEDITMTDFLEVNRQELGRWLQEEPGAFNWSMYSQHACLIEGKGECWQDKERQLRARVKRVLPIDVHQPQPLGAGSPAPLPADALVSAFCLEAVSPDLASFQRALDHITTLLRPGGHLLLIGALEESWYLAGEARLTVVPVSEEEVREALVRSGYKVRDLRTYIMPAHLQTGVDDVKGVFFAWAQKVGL

[7] = NCATS anti-infectives library activity on HEK293 viability as a counter-qHTS vs the C. elegans viability qHTS (AID 1745854); settings: HEK293 viability counter-screen; series mostly up to 41.8 µM;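 further: HEK293 cells exposed to compounds for 24 hr before the viability read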
Procedure, shortened: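 Compounds were acoustically plated (several concentrations, 1:5, final up to 41.7 uM), then 1500 HEK293 cells added per well and incubated 24 hr at 37C, 5% CO2. CellTiter-Glo was added and luminescence read after 10 min.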

[8] = biological target: Metallo-beta-lactamase type 2 (Klebsiella pneumoniae) (UniProt C7C422); test: qHTS to identify inhibitors of the New Delhi Metallo-beta-lactamase (NDM): assay validation screen against the NCATS LOPAC Collection (AID 1794843); settings: NDM-1 enzyme, nitrocefin hydrolysis, absorbance 485 nm; series mostly up to 38.4 µM;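 further: nitrocefin turnover by NDM-1 measured as 485 nm absorbance at plateau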
Sequence of Metallo-beta-lactamase type 2 (Klebsiella pneumoniae) (C7C422 whole entry, looked up): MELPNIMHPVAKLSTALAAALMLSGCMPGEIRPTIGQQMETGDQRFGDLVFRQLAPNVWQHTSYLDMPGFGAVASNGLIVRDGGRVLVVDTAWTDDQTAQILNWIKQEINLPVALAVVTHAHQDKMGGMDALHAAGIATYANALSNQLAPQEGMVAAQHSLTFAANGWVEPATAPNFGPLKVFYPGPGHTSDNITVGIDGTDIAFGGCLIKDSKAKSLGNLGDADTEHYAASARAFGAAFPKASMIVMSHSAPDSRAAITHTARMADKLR
Procedure, shortened: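 NDM-1 at 2 nM final in 50 mM HEPES pH 7.0, 1 uM ZnSO4, 0.01% Tween20, preincubated with LOPAC compounds pinned in DMSO; 50 uM nitrocefin (stock) added. Hydrolysis read as absorbance at 485 nm in the plateau phase.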

[9] = NCATS anti-infectives library activity on the primary C. elegans qHTS viability assay (AID 1745855; calls by dose curve; further: potency means the concentration at half of the fitted maximal effect); settings: C. elegans worm area imaging, day 7; series mostly up to 41.8 µM
Procedure, shortened: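 Viability read-out is GFP fluorescence of PE254-GFP-FLuc C. elegans, measured by laser cytometry (488 nm) at day 0, 3 and 7. Ten L1 worms per well were incubated 7 days at 21 °C with compounds and bacterial capsules in S medium.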

[10] = Viability counterscreen for antagonist of constitutive androstane receptor (CAR) against the NCATS DSHEA and TCM libraries (AID 1794837); settings: CAR reporter cell line viability counterscreen, qHTS; series mostly up to 40 µM;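 further: compound exposure lasted 24 h before viability reading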
Procedure, shortened: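 HepG2-CYP2B6-hCAR cells, 2,500/well, were exposed 24 hr at 37C to substances together with 48 uM CITCO (final). Viability was read as CellTiter-Fluor fluorescence (Ex/Em 405/540 nm) after 1 hr.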

[11] = Viability counterscreen for agonist of constitutive androstane receptor (CAR) against the NCATS DSHEA and TCM libraries (AID 1794838); settings: HepG2 cell viability counterscreen, CAR agonist assay, co-treated with 0.75 µM CAR antagonist; series mostly up to 40 µM;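 further: HepG2 cells with CYP2B6 reporter and hCAR plus 0.75 µM PK11195 antagonist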
Procedure, shortened: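 HepG2-CYP2B6-hCAR cells (2,500/well) treated 24 h at 37C with compounds plus 0.75 uM PK11195; viability read by CellTiter-Fluor fluorescence, Ex/Em 405/540 nm.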

[12] = biological target: Nuclear receptor subfamily 1 group I member 3 (Homo sapiens) (UniProt Q14994); test: Primary qHTS for agonist of constitutive androstane receptor (CAR) against the NCATS DSHEA and TCM libraries (AID 1794839); settings: CAR agonist reporter cells, qHTS luminescence, CAR antagonist co-added at 0.75 µM; series mostly up to 40 µM;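 further: HepG2 cells expressing human CAR with a CYP2B6 reporter plus PK11195 antagonist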
Sequence of Nuclear receptor subfamily 1 group I member 3 (Homo sapiens) (Q14994 whole entry, looked up): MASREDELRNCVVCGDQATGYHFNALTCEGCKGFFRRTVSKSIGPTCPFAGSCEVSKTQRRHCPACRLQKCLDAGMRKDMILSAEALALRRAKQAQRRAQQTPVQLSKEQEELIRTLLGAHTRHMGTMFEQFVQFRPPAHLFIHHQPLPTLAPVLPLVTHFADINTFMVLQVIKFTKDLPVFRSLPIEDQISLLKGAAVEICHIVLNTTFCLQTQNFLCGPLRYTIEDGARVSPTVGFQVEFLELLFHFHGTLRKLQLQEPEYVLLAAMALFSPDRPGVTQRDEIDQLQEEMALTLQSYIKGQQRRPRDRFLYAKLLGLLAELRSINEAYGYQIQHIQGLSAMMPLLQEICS
Procedure, shortened: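 HepG2-CYP2B6-hCAR cells, 2,500/well, attached 5 h, then dosed with 0.75 µM PK11195 (final) for 24 h at 37 °C. Luciferase luminescence read (ONE-Glo); CellTiter-Fluor viability (Ex/Em 405/540 nm) in same wells; CITCO positive control.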

[13] = HepG2 viability counterscreen (readout 2: ATP content) against the NCATS DSHEA and TCM libraries (AID 1794840); settings: ATP content luminescence; series mostly up to 27.3 µM
Procedure, shortened: (§1)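 HepG2 cells, 1,000/well, attached ~4 h, then exposed ~24 h at 37C to substances. Protease activity read by fluorescence of 25 uM GF-AFC (Ex/Em 380/510 nm) after 30 min; ATP then by CellTiter-Glo luminescence.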

[14] = HepG2 viability counterscreen (readout 1: protease activity) against the NCATS DSHEA and TCM libraries (AID 1794841); settings: qHTS concentration series; series mostly up to 27.3 µM;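 further: cells exposed to compounds for about 24 h before the protease read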
Procedure, shortened: as §1

## N[C@@H](Cc1cc(I)c(Oc2cc(I)c(O)c(I)c2)c(I)c1)C(=O)O
[1]
  Potency: inactive
[2]
  Potency: inactive
[3]
  activity: -6.89%
[4]
  activity change, negative = inhibition: -4.64%
[5]
  activity: -9.69%
[6]
  activity: -6.64%

## O=c1oc2cc(O)ccc2s1
[1]
  Potency: 20.9 µM (active)
[2]
  Potency: 20.9 µM (active)
[7]
  outcome: inactive

## O=C1c2ccccc2-c2n[nH]c3cccc1c23
[1]
  Potency: 11.8 µM (active) and 14.6 µM (active)
[2]
  Potency: 13.2 µM (active) and 14.6 µM (active)
[8]
  outcome: inactive

## CCN(CC)CCOc1ccc(Nc2ncc3cc(-c4c(Cl)cccc4Cl)c(=O)n(C)c3n2)cc1
[1]
  Potency: 0.417 µM (active)
[2]
  Potency: 0.468 µM (active)
[3]
  activity: -14.1%
[4]
  activity change, negative = inhibition: 1.71%
[5]
  activity: -19.9%
[6]
  activity: -2.93%
[8]
  outcome: inactive

## c1cnc2cc3c(cc2n1)C1CNCC3C1
[1]
  Potency: inactive
[2]
  Potency: inactive
[8]
  outcome: inactive

## CCOC(=O)c1c(C)n(C)c2ccc(O)cc12
[1]
  Potency: inactive
[2]
  Potency: inactive
[7]
  outcome: inactive

## CC(C)C[C@H](NC(=O)[C@H](Cc1ccccc1)NC(=O)c1cnccn1)B(O)O
[1]
  Potency: 3.8 nM (active) and 5.2 nM (active) and 26.3 nM (active)
[2]
  Potency: 3.8 nM (active) and 6.5 nM (active) and 18.6 nM (active)
[9]
  Potency: 2.3 µM (active)

## COc1c(O)cc2c(c1O)[C@@H]1O[C@H](CO)[C@@H](O)[C@H](O)[C@H]1OC2=O
[1]
  Potency: inactive
[2]
  Potency: inactive
[3]
  activity: -77.9%
[4]
  activity change, negative = inhibition: 0%
[5]
  activity: 1.14%
[6]
  activity: -0.831%
[7]
  outcome: inactive

## N=C(N=C(N)N)N1CCOCC1
[1]
  Potency: inactive
[2]
  Potency: inactive
[7]
  outcome: inactive
[9]
  Potency: inactive

## O=c1cc(N2CCOCC2)oc2c(-c3ccccc3)cccc12
[1]
  Potency: 4.17 µM (active)
[2]
  Potency: 2.63 µM (active)
[8]
  outcome: inactive

## Cc1cc(O)c2c(c1)C(=O)c1cc(O)cc(O)c1C2=O
[1]
  Potency: inactive
[2]
  Potency: inactive
[10]
  outcome: inactive
[11]
  outcome: inactive
[12]
  outcome: inactive
[13]
  outcome: inactive
[14]
  outcome: inactive
[8]
  outcome: inactive

## CCN(CC)C(=S)SSC(=S)N(CC)CC
[1]
  Potency: 351 nM (active) and 2.66 µM (active) and 2.63 µM (active)
[2]
  Potency: 394 nM (active) and 4.22 µM (active) and 2.95 µM (active)
[3]
  activity: -3.32%
[4]
  activity change, negative = inhibition: 4.64%
[5]
  activity: -10.3%
[6]
  activity: -2.02%

## NC(=NCc1ccccc1)NC(=O)c1nc(Cl)c(N)nc1N
[1]
  Potency: 13.2 µM (active)
[2]
  Potency: 13.2 µM (active)
[8]
  outcome: inactive

## CC(=O)NC[C@H]1CN(c2ccc(N3CCOCC3)c(F)c2)C(=O)O1
[1]
  Potency: inactive
[2]
  Potency: inactive
[7]
  outcome: inactive
[8]
  outcome: inactive

## O=P(O)(O)C(O)(Cn1ccnc1)P(=O)(O)O
[1]
  activity change, negative = viability loss: 6% [at 4.96 µM] (inactive)
[2]
  outcome: inactive [at 4.96 µM]
[7]
  activity change, negative = cytotoxicity: -5.55% [at 3.71 µM] (inactive)

## CCN(CCO)CCCC(C)Nc1ccnc2cc(Cl)ccc12 (centres undefined)
[1]
  activity change, negative = viability loss: 1.42% [at 4.96 µM] (inactive) and 7.11% [at 4.96 µM] (inactive)
[2]
  outcome: inactive [at 4.96 µM]
[7]
  activity change, negative = cytotoxicity: -19.5% [at 3.71 µM] (inactive)

## Oc1ccc(OCc2ccccc2)cc1
[1]
  Potency: inactive and 2.63 µM (active)
[2]
  Potency: inactive and 4.68 µM (active)
[7]
  outcome: inactive

## Oc1ccc(-c2nc(-c3ccc(F)cc3)c(-c3ccncc3)[nH]2)cc1
[1]
  Potency: 5.25 µM (active)
[2]
  Potency: 14.8 µM (active)
[8]
  outcome: inactive

## CCOC(=O)C(C)Oc1cccc2c(=O)n(CC(=O)Nc3ccc4c(c3)OCCO4)ccc12 (centres undefined)
[1]
  Potency: inactive
[2]
  Potency: inactive
[8]
  outcome: inactive

## N=C(N)c1ccc2cc(OC(=O)c3ccc(N=C(N)N)cc3)ccc2c1
[1]
  Potency: inactive
[2]
  Potency: inactive
[7]
  outcome: inactive
[9]
  Potency: inactive

## CC(C)[C@H](N)C(=O)OCCOCn1cnc2c(=O)[nH]c(N)nc21
[1]
  Potency: inactive
[2]
  Potency: inactive
[7]
  outcome: inactive

## CN(C)C(=O)COC(=O)Cc1ccc(OC(=O)c2ccc(N=C(N)N)cc2)cc1
[1]
  Potency: inactive
[2]
  Potency: inactive
[7]
  outcome: inactive

## CN(C)CCCC1(c2ccc(F)cc2)OCc2cc(C#N)ccc21 (centres undefined)
[8]
  outcome: inactive

## Nc1nc(OCc2ccccc2)c2[nH]cnc2n1
[8]
  outcome: inactive

## COc1cc2c(cc1OC)C1CC(=O)C(CC(C)C)CN1CC2 (centres undefined)
[1]
  Potency: inactive
[2]
  Potency: inactive
[8]
  outcome: inactive

## CN1CCC(=C2c3ccccc3CCc3sccc32)CC1
[2]
  Potency: 23.5 µM (active)

## CC1(C)NC(=O)N(c2ccc([N+](=O)[O-])c(C(F)(F)F)c2)C1=O
[1]
  Potency: inactive
[2]
  Potency: inactive
[8]
  outcome: inactive

## Cc1cc2c(s1)Nc1ccccc1N=C2N1CCN(C)CC1
[2]
  Potency: 23.5 µM (active)

## CC(C)c1nc(CN(C)C(=O)N[C@H](C(=O)N[C@@H](Cc2ccccc2)C[C@H](O)[C@H](Cc2ccccc2)NC(=O)OCc2cncs2)C(C)C)cs1
[7]
  outcome: inactive
